Screens (PubChem BioAssay)
Only some compounds are listed: those with a hit (about 2.8% of all), similar ones and a draw of the others.
PP1 inh – blocks human PP1-alpha phosphatase, a PP5 counter-screen | P62136 | purified PP1alpha, OMFP fluorescence | inhibition, % at 6.7 µM | hit rate 0.9% among 320,000 | AID 2235;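 active = inhibition above the mean inhibition of all tested compounds plus 3 SD, computed separately for each screening campaign, cut at about 15% in these data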
Target sequence (P62136 whole entry, looked up): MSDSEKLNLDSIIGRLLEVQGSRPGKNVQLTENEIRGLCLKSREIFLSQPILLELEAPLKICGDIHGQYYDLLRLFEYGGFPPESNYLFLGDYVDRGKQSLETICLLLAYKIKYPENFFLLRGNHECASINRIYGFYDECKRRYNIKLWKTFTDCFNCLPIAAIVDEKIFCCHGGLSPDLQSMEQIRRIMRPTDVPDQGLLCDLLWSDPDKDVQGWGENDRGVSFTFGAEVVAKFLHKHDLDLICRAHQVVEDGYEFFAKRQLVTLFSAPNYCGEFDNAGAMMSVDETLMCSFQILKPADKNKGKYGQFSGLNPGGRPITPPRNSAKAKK
KLK7 zymogen act – proKLK7 (human) activation, primary screen; purified proKLK7, EDANS-DABCYL substrate fluorescence; 100% is mature enzyme control, 0% vehicle; activation, % at 7 µM; hit rate 0.9% among 370,000;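 active = activation above the mean of all tested compounds plus 3 SD, computed per campaign excluding outliers beyond control limits, cut at about 13% in these data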
Target sequence (P49862 whole entry, looked up): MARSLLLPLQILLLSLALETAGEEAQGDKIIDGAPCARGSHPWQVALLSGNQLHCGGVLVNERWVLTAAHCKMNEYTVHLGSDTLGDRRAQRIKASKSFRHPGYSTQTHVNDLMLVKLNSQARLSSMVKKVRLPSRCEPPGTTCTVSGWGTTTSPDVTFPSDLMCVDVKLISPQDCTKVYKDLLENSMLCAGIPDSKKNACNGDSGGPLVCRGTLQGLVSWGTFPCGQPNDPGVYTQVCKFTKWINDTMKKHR
JMJD2C inh – human JMJD2C demethylase inhibition; GST-JMJD2C(1-420) H3K9me3 demethylation, DELFIA europium; inhibition, % at 2.35 µM; hit rate 0.069% among 330,000; AID 2099;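 active = more than half of a compound's replicate wells show inhibition beyond 50%, single wells judged on their own value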;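 also: signal counts dimethyl H3K9 product captured on neutravidin plate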
PG9 Ab binder – PG9 antibody binding by small molecule; TR-FRET gp120-PG9 antibody binding; inhibition, % at 6.7 µM; hit rate 0.43% among 360,000; AID 624416; in the data active = inhibition above about 8.5%
PP5 primary – PP5 (human) phosphatase inhibition; P53041; purified PP5c, OMFP substrate fluorescence; inhibition, % at 6.7 µM; hit rate 0.18% among 320,000; AID 1987;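 active = inhibition above the campaign's mean inhibition across all tested compounds plus 3 SD, cut at about 9.5% in these data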
Rev-erbA mod – Rev-erb alpha (human) modulation; P20393; Rev-erbα–FITC-DNA binding, fluorescence polarization, 90 min; activity, % at 10 µM; hit rate 0.79% among 370,000;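 active = activity above about 14%, limit read from the data; passing the limit was not always enough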
KLK7 act conf – proKLK7 activation, confirmation; shares compounds with KLK7 zymogen act; purified proKLK7, EDANS-DABCYL substrate fluorescence; scaled: vehicle 0, mature enzyme 100; activation, % at 7 µM; hit rate 68% among 3,200; AID 686949;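 active = activation, as change over the incubation, above the mean of all tested compounds plus 3 SD, cut at about 13% in these data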
EDANS interfere – optically interferes with EDANS-DABCYL signal, flagging KLK7 hits; shares compounds with KLK7 zymogen act; AID 686952; EDANS-DABCYL substrate fluorescence interference, no enzyme, 4 h; solvent 0%, active enzyme control 100%; activation, % at 7 µM; hit rate 80% among 3,200;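 active = activation above the all-compound mean plus 3 SD, ignoring values outside control-based bounds, cut at about 4.8% in these data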;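 also: value is the 4 h activation minus the activation read at time zero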
K7 EDANS ctr – EDANS fluorescence interference in dose response, no enzyme. shares compounds with KLK7 zymogen act. EC50, µM. EDANS-DABCYL peptide fluorescence interference. hit rate 20% among 250;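 active = compounds that raise the fluorescence signal in this interference counterscreen, with EC50 at or below 10 µM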;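 also: intact quenched peptide substrate alone read at 355 nm excitation and 520 nm emission; signal is fluorescence gain from T0 to T4 after four hours at room temperature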
Large screens that a line does not name were inactive (follow-up assays come after a bar, where shown).

CCOCCCn1c(=N)c(C(N)=S)cc2c(=O)n3cccc(C)c3nc21	KLK7 zymogen act 29 | KLK7 act conf inactive | EDANS interfere inactive
CCOC(=O)C(=NC(C)CC)NNc1cccc(C(F)(F)F)c1 (centres undefined)	KLK7 zymogen act 17 | KLK7 act conf 22 | EDANS interfere 26
O=C(CNc1ccccc1)N/N=C/c1ccc2c(c1)OCO2	none
Oc1ccccc1-c1cc(C(F)(F)C(F)F)nc(-c2ccccc2)n1	none
CCCCCCCCN1C(=O)[C@@H](CC(=O)NCCCOCCCC)C[C@@]2(C(=O)OC)C1=C[C@H](C(C)C)O[C@@H]2C1CC1	none (no result: PP1 inh, JMJD2C inh, PG9 Ab binder, PP5 primary)
Cc1ccc(NC(=O)C2CCN(c3nnc(-n4cccc4)s3)CC2)c(C)c1	none (no result: PP1 inh, JMJD2C inh, PG9 Ab binder, PP5 primary)
O=C(NC1CC1)c1cc2c(s1)-c1ccccc1OC2	KLK7 zymogen act 47 | KLK7 act conf 75 | EDANS interfere 87
CC(=O)N1CCN(C2=Nc3cccc4cccc2c34)CC1	KLK7 zymogen act 60 | KLK7 act conf 22 | EDANS interfere 19 | K7 EDANS ctr inactive
COc1ccccc1N=c1oc2cc(O)ccc2cc1C(=O)NCC1CCCO1 (centres undefined)	KLK7 zymogen act 74 | KLK7 act conf 21 | EDANS interfere 22
CCOc1ccc(/C=C2\NCCc3cc(OCC)c(OCC)cc32)cc1OCC	none (no result: PP1 inh, JMJD2C inh, PG9 Ab binder, PP5 primary)
CC(C)(C)C(=O)Nc1ccc(/C=C/C(=O)c2ccco2)cc1	KLK7 zymogen act 78 | KLK7 act conf 53 | EDANS interfere 48
O=C(NCc1ccco1)c1nc2nc(-c3cccs3)cc(C(F)(F)F)n2n1	KLK7 zymogen act 56.3 | KLK7 act conf 61.0 | EDANS interfere 68.4
O=C1NC(c2ccccc2O)Nc2ccccc21 (centres undefined)	KLK7 zymogen act 22.3 | KLK7 act conf inactive | EDANS interfere 16.9
Cc1cc(OC(C)C(=O)NCc2cccnc2)c2c(C)c(C)c(=O)oc2c1 (centres undefined)	none
COc1cc(C2Nc3ccccc3C(=O)N2c2ccccc2OC)ccc1O (centres undefined)	KLK7 zymogen act 13 | KLK7 act conf 15 | EDANS interfere 17
CN1C(=O)c2cccc3c(S(=O)(=O)NCCc4ccccc4)ccc1c23	none
CC1(C)Cc2c(sc(NC(=O)c3ccc(S(=O)(=O)N4CCCCCC4)cc3)c2C(N)=O)C(C)(C)N1	KLK7 zymogen act 31 | KLK7 act conf 33 | EDANS interfere 31
Cc1cc(=O)oc2c3c(cc(OCC(=O)NC(Cc4ccc(Cl)cc4)C(=O)O)c12)OC(C)(C)CC3 (centres undefined)	KLK7 zymogen act 13, JMJD2C inh inconclusive | KLK7 act conf inactive | EDANS interfere inactive
COc1ccc(CC(=O)N(Cc2ccccc2)c2ccccc2C(=O)Nc2cc(OC)ccc2OC)cc1	none (no result: PP1 inh, JMJD2C inh, PG9 Ab binder, PP5 primary)
COc1ccc2oc(=O)c(/C(N)=N/NC(=O)c3ccncc3)cc2c1	KLK7 zymogen act 15 | KLK7 act conf 121 | EDANS interfere 135
C=CCc1c(C)nc(-c2ccccc2)nc1N/N=C/c1ccccc1	KLK7 zymogen act 14 | KLK7 act conf inactive | EDANS interfere inactive
COC(=O)Cc1ccc(NC(=O)c2ccc(Br)o2)cc1	none
CCc1cc2c(nc1CC)CCCN2S(=O)(=O)c1ccc(C)cc1	none (no result: PP1 inh, JMJD2C inh, PP5 primary)
CCCCc1c(-c2ccccc2OC)ncn1C1CCCCC1	none (no result: PP1 inh, JMJD2C inh, PP5 primary)
COc1ccc(CCC(=O)N(C)CC(=O)Nc2cc(C)ccc2C)cc1	none
Cc1cc(-c2nc3ccccc3o2)c2ccccc2n1	none
COc1ccc(-c2cc(=Nc3c(C)n(C)n(-c4ccccc4)c3=O)c3ccccc3o2)cc1	KLK7 zymogen act 40 | KLK7 act conf 43 | EDANS interfere 53
CCOC(=O)CN1C(=O)N[C@@H](c2cccs2)C(C(=O)OC)=C1C	none
Cn1cccc1C(=O)N1CCN(S(=O)(=O)c2ccc(Cl)s2)CC1	none (no result: PP1 inh, JMJD2C inh, PG9 Ab binder, PP5 primary)
CC(C)C1Oc2cc3oc(=O)ccc3cc2C1=O (centres undefined)	KLK7 zymogen act 35 | KLK7 act conf 29 | EDANS interfere 27
COc1ccc(-c2cc(C(=O)OC3CCOC3=O)c3ccccc3n2)cc1 (centres undefined)	KLK7 zymogen act 97 | KLK7 act conf inactive | EDANS interfere 12
CC(C)(N[C@@H](Cc1ccccc1)C(=O)NCC(c1ccccc1)c1ccccc1)C(=O)NC1CCCCC1	none (no result: PP1 inh, KLK7 zymogen act, JMJD2C inh, PG9 Ab binder, PP5 primary)
Cc1ccc(C)c(C2NC(=O)c3ccccc3N2)c1 (centres undefined)	KLK7 zymogen act 36.2 | KLK7 act conf 23.6 | EDANS interfere 20.6
O=C(O)c1cc2c(s1)-c1ccccc1OC2	KLK7 zymogen act 34 | KLK7 act conf 77 | EDANS interfere 73
O=C(O)c1c2c(nc3ccccc13)/C(=C/c1ccc(O)cc1)CC2	KLK7 zymogen act 28 | KLK7 act conf 68 | EDANS interfere 70
Cc1cccc(N(Cc2cc3cc(C)ccc3[nH]c2=O)C(=O)c2cccs2)c1	none
CCOC(=O)CNC(=O)C(Cc1ccc2c(c1)OCO2)NC(C)=O (centres undefined)	none (no result: PP1 inh, JMJD2C inh, PG9 Ab binder, PP5 primary)
OC(c1ccccc1)(c1ccccc1)C1CCN(CCCOc2cccc(C(F)(F)F)c2)CC1	none (no result: PP1 inh, JMJD2C inh, PP5 primary)
Cc1cc(N(C)Cc2ccccc2)nc2cc(O)ccc12	KLK7 zymogen act 35 | KLK7 act conf 64 | EDANS interfere 74
CCC(N=c1cc(-c2ccc(OC)c(OC)c2)oc2ccc(C)cc12)C(=O)O (centres undefined)	KLK7 zymogen act 19 | KLK7 act conf 29 | EDANS interfere 26
CC(C)(C)NC(=O)C[C@H]1C[C@H](C(=O)N2CCCCC2)[C@@]2(C)c3[nH]c4cc(-c5ccco5)ccc4c3CCN2C1=O	KLK7 zymogen act 77 (no result: PP1 inh, JMJD2C inh, PP5 primary) | KLK7 act conf 74 | EDANS interfere 79
CCCn1nc(C(=O)Oc2ccc3c(C)cc(=O)oc3c2)c2ccccc2c1=O	KLK7 zymogen act 54 | KLK7 act conf 68 | EDANS interfere 72
Cc1cccc(NC(=O)CSc2nnc(-c3cccnc3)n2Cc2ccco2)c1C	none (no result: PP1 inh, JMJD2C inh, PG9 Ab binder, PP5 primary)
CCOc1ccc(-n2c(SCC(=O)Nc3ccc(OCc4ccccc4)cc3)nnc2-c2ccc(Cl)cc2)cc1	none (no result: PP1 inh, JMJD2C inh, PG9 Ab binder, PP5 primary)
CCOC(=O)NN1C(=O)c2ccccc2NC1C (centres undefined)	KLK7 zymogen act 13 | KLK7 act conf 25 | EDANS interfere 28
COC[C@@H]1CCCN1c1ccc2c(c1)OCCCN(C1CC1)S2(=O)=O	none (no result: PP1 inh, JMJD2C inh, PG9 Ab binder, PP5 primary)
